# Reference: PubChem BioAssay
# Results filed as inconclusive are left out. Calls of active or inactive are those of the source.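 How the source made its calls, unless noted: active means percent response above 42, roughly 3 SD of non-fluorescent test compounds; inactive means the rest.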
# Key:
# [1] = rapamycin-like changes in RPL19A-GFP expression – cell-based, S. cerevisiae, multiplex flow cytometry, primary screen (AID 1862; in the data active means percent of DMSO control GFP below about 86%;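 further: lower values mimic rapamycin by blocking the RPL19A rise seen in DMSO cells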); details: S. cerevisiae RPL19A-GFP strain, flow cytometry fluorescence, 3 h; at 10 µM; stronger effect = lower value
# [2] = TOR pathway GLN3 branch reporter MEP2-GFP changes – S. cerevisiae, multiplex flow cytometry, primary screen (AID 1867;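 active means GFP response, as percent of the DMSO control, above the screen-wide mean plus 3 SD, about 139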;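 further: median GFP channel fluorescence of barcode-gated MEP2-GFP cells measured by flow cytometry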); details: S. cerevisiae MEP2-GFP strain, 3 h, at 10 µM, stronger effect = higher value, 100% means same as DMSO wells
# [3] = TOR pathway RTG branch CIT2 reporter changes – S. cerevisiae, GFP fusion, multiplex flow cytometry, primary screen (AID 1870;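 active means percent response above a set limit, the screen-wide mean plus 3 SD, cut at about 130% in these data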;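 further: barcoded CIT2-GFP strain pooled with four other GFP strains with rapamycin as positive control; median GFP fluorescence per well over plate mean of DMSO wells so 100% = DMSO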); details: S. cerevisiae CIT2-GFP expression, 3 h, at 10 µM, stronger effect = higher value
# [4] = TOR pathway LAP4-GFP level changes – S. cerevisiae, multiplex flow cytometry, primary screen (AID 1873;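 active means GFP signal, as percent of the solvent control, above the screen mean plus 3 SD, about 149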); details: S. cerevisiae LAP4-GFP expression, 3 h, at 10 µM, stronger effect = higher value
# [5] = yeast AGP1-GFP level changes, GLN3 branch – cell-based, multiplex flow cytometry, S. cerevisiae, primary screen (AID 1887;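 active means GFP signal above the screen-wide mean plus 3 SD, that is over about 124.5% of the solvent control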;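 further: AGP1-GFP fusion strain of S. cerevisiae within a five-strain barcoded multiplex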); details: 3 h, at 10 µM, stronger effect = higher value
# [6] = reduced mouse 2C T cell binding to pMHC/ICAM-1 vesicles – MLPCN validation set, flow cytometry, LFA-1/ICAM-1 modulator project, pilot screen (AID 2523;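 active means response below a set limit, under 55% cells CD8-positive and vesicle-bound, and CD8 cells' 90th-percentile brightness under 279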;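 on vesicle binding response: mean PE anti-B7-1 fluorescence of CD8+ cells relative to row control; 100% = QL9-loaded vesicles with DMSO vehicle in the same plate row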); details: 2C mouse CD8+ T cells, at 7 µM, stronger effect = lower value; double positive events: measured here: CD8+/vesicle+ event percentage
# [7] = molecular target: Integrin beta-1 (Homo sapiens) + Integrin alpha-4 (Homo sapiens) (UniProt P13612+P05556); experiment: alpha4beta1 integrin LIBS antibody binding reduction – U937 cells, HUTS-21 mAb, flow cytometry, validation set, VLA-4 allosteric modulator project, pilot screen (AID 2674;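 active means inhibition above 50%, about 3 SD of the validation set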;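 further: antibody binding induced by the VLA-4 ligand LDV present at three times its Kd; 0% = LDV ligand with antibody and no compound and 100% = antibody without LDV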); details: HUTS-21 LIBS mAb binding, at 6.7 µM, stronger effect = higher value, binding induced by LDV ligand
# [8] = calorie-restriction mimetic ROS inhibitors, yeast – validation compound set, pilot screen (AID 2706;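 active means superoxide response below 65% of plate, a cut near 3 SD across the whole screen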;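 further: yeast exposed to compound for one week at 30 degrees C before staining; 100% = mean of all compound wells on the same plate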); details: S. cerevisiae aging, superoxide DHE fluorescence; at 10 µM; stronger effect = lower value
# [9] = molecular target: Beta-adrenergic receptor kinase 1 (Homo sapiens) (UniProt P25098); experiment: GRK2 binders displacing RNA aptamer, biochemical, validation, human GRK2, bead flow cytometry (AID 488806;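 active means aptamer binding inhibition above 30%, about 3 SD of noise from non-fluorescent compounds; inactive means inhibition at or below 30%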); details: bead-bound GRK2, FAM-aptamer displacement, at 10 µM, stronger effect = higher value
# [10] = molecular target: Beta-2 adrenergic receptor (Homo sapiens) (UniProt P07550); experiment: agonist-induced loss of surface beta2AR – cell-based, FAP fluorogen, flow cytometry, validation set, pilot screen (AID 504459); details: Am2.2-beta2AR cells, at 10 µM, stronger effect = higher value;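 further: agonist-driven loss of surface beta2AR via internalization measured by FAP dye flow cytometry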
# [11] = molecular target: AP-2 complex subunit beta (Homo sapiens) (UniProt P63010); experiment: beta-arrestin/AP2 interaction blockers – biochemical, validation set, GST-AP2 beads, flow cytometry, pilot screen (AID 504541;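 active means inhibition above 54%, about 3 SD of non-fluorescent compounds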;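 further: AP2 carries R879A mutation and is captured from E. coli lysate; bead-bound FITC arrestin peptide fluorescence measuring arrestin peptide binding to AP2; 0% = DMSO wells and 100% = excess unlabeled arrestin peptide control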); details: FITC arrestin peptide, at 10 µM, stronger effect = higher value, AP2 beta2 appendage fragment, R879A mutant
# [12] = cytosolic pH regulators acting via V-ATPase – S. cerevisiae, pHLuorin, HTS validation (AID 504600; in the data active means response above about 15%;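 further: plate controls were DMSO for no effect and reference compound for full effect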); details: V-ATPase proton transport, at 10 µM, stronger effect = higher value
# [13] = system: anti-desmoglein-3 scFv antibody binding to human DSG3; experiment: blockers of pathogenic pemphigus antibody–desmoglein-3 binding – biochemical, validation compound set, bead-based, flow cytometry, pilot screen (AID 588368;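 active means binding below the plate cutoff, the plate median minus 3 SD, with a reading above zero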;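 further: signal is the median channel fluorescence of bead-bound GFP antibody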); details: Protein G beads, DSG3-Fc, scFv-GFP binding, at 10 µM, stronger effect = lower value
# [14] = Nile Red efflux blockade in pump-expressing yeast – validation compound set, multiplex, phenotypic, pilot screen (AID 588506;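 active means efflux inhibition above 0.42, the validation set average plus 4 SD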;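 further: Nile Red retained in cells so higher fluorescence means more efflux inhibition; 0 = negative control wells and 1 = enniatin B 25 µM full block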); details: S. cerevisiae pump-expressing triplex, Nile Red efflux flow cytometry; at 10 µM; stronger effect = higher value; the pumps come from Candida albicans
# [15] = molecular target: ATP-binding cassette sub-family B member 6 (Homo sapiens) (UniProt Q9NP58); experiment: blockers of ABCB6-driven porphyrin uptake – K562-ABCB6 cells, flow cytometry, validation set, pilot screen (AID 588550;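 active means inhibition above the screen-wide mean plus 3 SD, about 51%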;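 further: 0% = DMSO wells and 100% = benzethonium chloride 70 µM positive control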); details: K562-ABCB6 porphyrin accumulation, 1 h, at 10 µM, stronger effect = higher value
# [16] = AML differentiation inducers, ER-HoxA9 marrow cells – cell-based, GFP/MAC1 double positive, flow cytometry, validation set, primary screen (AID 588685;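 active means differentiation response of at least 50%, scaled between solvent and reference control, from cells with both markers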;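 further: compound exposure lasts four days before antibody staining and flow analysis; 0% = DMSO wells and 100% = 5 µM fulvestrant positive control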); details: stronger effect = higher value, normalized: vehicle 0, fulvestrant 100
# Chain of ATP-binding cassette sub-family B member 6 (Homo sapiens) (Q9NP58 whole entry, looked up): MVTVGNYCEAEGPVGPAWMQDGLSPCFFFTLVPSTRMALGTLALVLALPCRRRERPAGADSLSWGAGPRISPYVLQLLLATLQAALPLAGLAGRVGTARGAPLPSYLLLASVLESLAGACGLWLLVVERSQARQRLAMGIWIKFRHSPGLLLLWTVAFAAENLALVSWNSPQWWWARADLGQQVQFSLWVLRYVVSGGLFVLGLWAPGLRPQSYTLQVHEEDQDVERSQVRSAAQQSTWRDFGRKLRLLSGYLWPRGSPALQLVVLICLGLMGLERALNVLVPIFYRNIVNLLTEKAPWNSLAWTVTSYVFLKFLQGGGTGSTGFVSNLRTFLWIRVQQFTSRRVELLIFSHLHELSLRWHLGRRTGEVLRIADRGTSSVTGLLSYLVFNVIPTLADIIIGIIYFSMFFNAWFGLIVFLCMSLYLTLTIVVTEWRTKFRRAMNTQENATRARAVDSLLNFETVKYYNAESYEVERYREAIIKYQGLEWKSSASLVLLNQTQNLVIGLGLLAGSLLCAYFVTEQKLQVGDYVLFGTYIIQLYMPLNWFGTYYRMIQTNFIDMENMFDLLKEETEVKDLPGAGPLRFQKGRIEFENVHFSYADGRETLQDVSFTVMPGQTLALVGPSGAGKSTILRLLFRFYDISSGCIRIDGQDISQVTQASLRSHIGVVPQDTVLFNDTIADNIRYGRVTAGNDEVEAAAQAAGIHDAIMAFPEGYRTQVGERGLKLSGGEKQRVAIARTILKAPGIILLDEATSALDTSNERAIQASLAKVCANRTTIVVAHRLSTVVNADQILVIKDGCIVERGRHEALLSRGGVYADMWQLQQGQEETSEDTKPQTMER
# Chain of AP-2 complex subunit beta (Homo sapiens) (P63010 whole entry, looked up, the tested form may be a part, one chain of several): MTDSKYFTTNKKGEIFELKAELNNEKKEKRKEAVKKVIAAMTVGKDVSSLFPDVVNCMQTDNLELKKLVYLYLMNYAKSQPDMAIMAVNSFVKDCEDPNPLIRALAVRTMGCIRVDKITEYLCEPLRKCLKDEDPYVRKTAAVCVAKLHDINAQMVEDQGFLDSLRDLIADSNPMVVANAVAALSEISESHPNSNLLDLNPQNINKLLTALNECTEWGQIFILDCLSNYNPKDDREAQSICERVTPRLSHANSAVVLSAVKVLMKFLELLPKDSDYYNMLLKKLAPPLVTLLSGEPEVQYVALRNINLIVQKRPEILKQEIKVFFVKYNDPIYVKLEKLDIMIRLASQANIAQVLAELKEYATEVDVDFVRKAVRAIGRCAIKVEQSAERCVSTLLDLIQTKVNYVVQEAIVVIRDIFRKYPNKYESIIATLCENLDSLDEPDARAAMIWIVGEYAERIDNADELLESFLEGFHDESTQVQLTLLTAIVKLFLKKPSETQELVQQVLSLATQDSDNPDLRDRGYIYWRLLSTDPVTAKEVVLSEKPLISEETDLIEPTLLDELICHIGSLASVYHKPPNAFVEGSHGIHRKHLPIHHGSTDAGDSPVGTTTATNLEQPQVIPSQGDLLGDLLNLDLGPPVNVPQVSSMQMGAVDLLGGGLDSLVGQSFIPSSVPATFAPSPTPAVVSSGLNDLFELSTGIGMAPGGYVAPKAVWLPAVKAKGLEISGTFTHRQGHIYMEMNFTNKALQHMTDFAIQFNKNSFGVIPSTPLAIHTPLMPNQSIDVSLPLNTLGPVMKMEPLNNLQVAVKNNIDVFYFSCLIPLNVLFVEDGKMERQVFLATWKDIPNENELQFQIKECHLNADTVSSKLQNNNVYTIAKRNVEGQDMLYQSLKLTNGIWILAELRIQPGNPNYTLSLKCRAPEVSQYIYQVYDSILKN
# Chain of Beta-2 adrenergic receptor (Homo sapiens) (P07550 whole entry, looked up): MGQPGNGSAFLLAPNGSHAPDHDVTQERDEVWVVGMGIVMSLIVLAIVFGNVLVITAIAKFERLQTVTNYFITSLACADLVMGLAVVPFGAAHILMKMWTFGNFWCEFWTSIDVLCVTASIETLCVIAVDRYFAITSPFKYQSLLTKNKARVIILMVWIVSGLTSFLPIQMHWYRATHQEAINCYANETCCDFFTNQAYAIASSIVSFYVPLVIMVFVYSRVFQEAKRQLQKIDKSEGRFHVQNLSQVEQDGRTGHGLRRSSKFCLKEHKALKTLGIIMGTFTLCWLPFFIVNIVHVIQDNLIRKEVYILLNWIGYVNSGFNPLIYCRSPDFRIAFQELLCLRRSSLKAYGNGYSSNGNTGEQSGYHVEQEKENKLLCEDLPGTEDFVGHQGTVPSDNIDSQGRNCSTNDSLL
# Chain of Integrin beta-1 (Homo sapiens) + Integrin alpha-4 (Homo sapiens) (P05556 whole entry, looked up): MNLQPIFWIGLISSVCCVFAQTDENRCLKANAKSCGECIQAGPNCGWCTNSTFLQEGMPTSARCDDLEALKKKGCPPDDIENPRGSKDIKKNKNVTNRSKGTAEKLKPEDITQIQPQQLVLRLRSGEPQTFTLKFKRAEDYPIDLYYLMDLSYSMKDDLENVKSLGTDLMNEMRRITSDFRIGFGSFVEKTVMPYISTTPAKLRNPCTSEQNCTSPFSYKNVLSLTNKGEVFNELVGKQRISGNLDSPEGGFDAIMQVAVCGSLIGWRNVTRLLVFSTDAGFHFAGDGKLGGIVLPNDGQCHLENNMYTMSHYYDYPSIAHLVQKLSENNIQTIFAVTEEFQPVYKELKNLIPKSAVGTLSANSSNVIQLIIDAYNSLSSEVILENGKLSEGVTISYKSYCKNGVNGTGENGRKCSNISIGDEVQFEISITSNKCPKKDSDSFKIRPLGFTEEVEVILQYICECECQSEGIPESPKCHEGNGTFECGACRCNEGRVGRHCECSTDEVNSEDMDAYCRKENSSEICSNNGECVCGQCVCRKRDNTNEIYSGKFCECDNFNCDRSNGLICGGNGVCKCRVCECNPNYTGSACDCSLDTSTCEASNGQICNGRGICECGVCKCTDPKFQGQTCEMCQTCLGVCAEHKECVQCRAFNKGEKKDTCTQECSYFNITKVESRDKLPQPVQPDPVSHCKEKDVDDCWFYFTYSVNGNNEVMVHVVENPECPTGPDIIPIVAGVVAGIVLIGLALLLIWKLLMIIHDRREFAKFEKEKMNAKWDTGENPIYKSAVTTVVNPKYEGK
# Chain of Integrin beta-1 (Homo sapiens) + Integrin alpha-4 (Homo sapiens) (P13612 whole entry, looked up): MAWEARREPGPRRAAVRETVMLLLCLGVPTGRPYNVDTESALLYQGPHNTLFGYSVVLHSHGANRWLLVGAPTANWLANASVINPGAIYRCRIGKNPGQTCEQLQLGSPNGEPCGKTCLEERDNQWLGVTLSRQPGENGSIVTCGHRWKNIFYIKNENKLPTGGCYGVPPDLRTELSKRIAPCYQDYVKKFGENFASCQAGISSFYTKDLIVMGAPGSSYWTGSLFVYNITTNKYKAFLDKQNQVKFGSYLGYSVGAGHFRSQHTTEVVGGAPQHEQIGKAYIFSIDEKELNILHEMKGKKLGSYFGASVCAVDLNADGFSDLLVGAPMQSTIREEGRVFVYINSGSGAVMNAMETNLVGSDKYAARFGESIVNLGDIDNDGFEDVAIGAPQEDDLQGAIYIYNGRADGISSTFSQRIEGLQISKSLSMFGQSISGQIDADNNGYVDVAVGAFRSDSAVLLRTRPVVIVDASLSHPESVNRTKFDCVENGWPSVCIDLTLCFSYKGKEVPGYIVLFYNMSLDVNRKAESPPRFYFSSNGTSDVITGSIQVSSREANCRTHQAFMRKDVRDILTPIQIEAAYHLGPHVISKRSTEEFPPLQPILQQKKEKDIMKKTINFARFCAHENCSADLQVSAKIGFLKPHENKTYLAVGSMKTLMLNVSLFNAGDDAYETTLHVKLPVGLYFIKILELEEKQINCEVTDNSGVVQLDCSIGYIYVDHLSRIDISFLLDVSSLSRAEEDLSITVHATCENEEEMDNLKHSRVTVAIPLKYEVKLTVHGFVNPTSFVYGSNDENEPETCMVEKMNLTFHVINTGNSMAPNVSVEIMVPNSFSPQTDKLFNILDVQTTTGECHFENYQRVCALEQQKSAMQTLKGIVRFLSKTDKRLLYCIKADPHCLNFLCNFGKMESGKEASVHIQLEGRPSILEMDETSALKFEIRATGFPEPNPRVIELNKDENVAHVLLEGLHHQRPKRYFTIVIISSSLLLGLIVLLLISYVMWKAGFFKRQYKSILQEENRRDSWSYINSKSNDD
# Chain of Beta-adrenergic receptor kinase 1 (Homo sapiens) (P25098 whole entry, looked up): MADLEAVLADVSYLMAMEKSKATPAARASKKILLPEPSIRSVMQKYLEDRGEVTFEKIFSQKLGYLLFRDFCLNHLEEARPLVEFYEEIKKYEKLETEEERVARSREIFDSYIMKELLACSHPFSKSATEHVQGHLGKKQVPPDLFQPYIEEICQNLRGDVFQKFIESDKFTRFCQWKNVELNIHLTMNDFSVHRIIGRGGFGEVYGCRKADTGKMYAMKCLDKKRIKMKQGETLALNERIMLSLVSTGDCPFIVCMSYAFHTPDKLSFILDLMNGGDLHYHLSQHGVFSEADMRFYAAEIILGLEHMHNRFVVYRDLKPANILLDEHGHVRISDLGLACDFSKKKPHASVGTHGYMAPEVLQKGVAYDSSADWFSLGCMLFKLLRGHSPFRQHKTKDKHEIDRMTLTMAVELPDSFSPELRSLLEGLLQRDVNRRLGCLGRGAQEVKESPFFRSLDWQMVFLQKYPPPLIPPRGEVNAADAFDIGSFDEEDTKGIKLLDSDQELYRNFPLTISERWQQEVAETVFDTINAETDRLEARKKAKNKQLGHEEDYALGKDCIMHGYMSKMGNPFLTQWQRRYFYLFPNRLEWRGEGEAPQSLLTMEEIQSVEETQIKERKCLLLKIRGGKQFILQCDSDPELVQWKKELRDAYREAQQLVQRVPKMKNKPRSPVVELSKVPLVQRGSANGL
Structure (SMILES),percent of DMSO control GFP [1],GFP response vs DMSO [2],percent response of DMSO control [3],GFP response vs DMSO [4],"GFP response, % of DMSO [5]",double positive events [6],vesicle binding response [6],inhibition [7],superoxide response (% of plate) [8],aptamer binding inhibition [9],response [10],inhibition [11],response [12],binding (% of control) [13],efflux inhibition (fraction of control) [14],inhibition [15],differentiation response [16]
c1ccc2[nH]c(-c3cscn3)nc2c1,97.6% (inactive),103% (inactive),97.7% (inactive),123% (inactive),111% (inactive),58.6%,174% (inactive),2.29% (inactive),85.3% (inactive),-2% (inactive),-32% (inactive),5.36% (inactive),1.12% (inactive),108% (inactive),0 (inactive),0% (inactive),-2.03% (inactive)
COc1ccc(C2C3CCCCC3(O)CCN2C(=O)c2cccs2)cc1 (stereo not drawn),102% (inactive),105% (inactive),97% (inactive),107% (inactive),107% (inactive),61.4%,376% (inactive),-0.27% (inactive),102% (inactive),4% (inactive),-26.4% (inactive),-1.09% (inactive),-1.21% (inactive),99% (inactive),0.12 (inactive),-4% (inactive),-1.05% (inactive)
CC(C)(C)n1c(=O)[nH]c2c(c1=O)CCC2,105% (inactive),103% (inactive),98.3% (inactive),113% (inactive),110% (inactive),61.8%,205% (inactive),8.25% (inactive),98.5% (inactive),0% (inactive),-17.6% (inactive),66.2% (active),7.46% (inactive),100% (inactive),0.08 (inactive),-3% (inactive),-12.9% (inactive)
CC(=O)NC(Cc1c[nH]c2ccccc12)C(=O)N/N=C/c1ccccc1 (stereo not drawn),98.6% (inactive),108% (inactive),104% (inactive),99.1% (inactive),98.6% (inactive),62.8%,200% (inactive),-15.8% (inactive),98% (inactive),-3% (inactive),-1.6% (inactive),60.7% (active),-13.1% (inactive),104% (inactive),0 (inactive),-12% (inactive),-3.11% (inactive)
CCCCCCC(=O)N(O)C1CC(=O)N(Cc2ccccc2)C1=O (stereo not drawn),106% (inactive),101% (inactive),107% (inactive),94% (inactive),101% (inactive),59.7%,191% (inactive),-0.45% (inactive),103% (inactive),1% (inactive),-3.98% (inactive),6.86% (inactive),0.52% (inactive),100% (inactive),-0.01 (inactive),9% (inactive),-4.64% (inactive)
O=C1[C@@H]2CSCN2C(=O)CN1Cc1ccc(F)cc1,107% (inactive),95.2% (inactive),106% (inactive),82% (inactive),94.8% (inactive),61.3%,235% (inactive),-3.16% (inactive),111% (inactive),2% (inactive),5.93% (inactive),-4.78% (inactive),-2.17% (inactive),83.8% (inactive),-0.21 (inactive),6% (inactive),-21.6% (inactive)
CCN(CC)CCNC(=O)c1cc(Cl)c(N)cc1OC,105% (inactive),107% (inactive),89.6% (inactive),92% (inactive),99.7% (inactive),63.2%,204% (inactive),-28.5% (inactive),104% (inactive),5% (inactive),2.1% (inactive),23.4% (inactive),-4.6% (inactive),100% (inactive),-0.1 (inactive),-10% (inactive),7.09% (inactive)
CC(=O)c1c[nH]c2ccc(C)cc2c1=O,97.4% (inactive),99.6% (inactive),97.7% (inactive),114% (inactive),94.9% (inactive),60.8%,228% (inactive),-85.1% (inactive),104% (inactive),0% (inactive),-3.59% (inactive),34.1% (inactive),-1.39% (inactive),101% (inactive),-0.31 (inactive),1% (inactive),-18.4% (inactive)
Cc1nc2ccccc2n1CC(O)Cn1c2ccccc2c2ccccc21 (stereo not drawn),90.9% (inactive),115% (inactive),101% (inactive),78.7% (inactive),91.9% (inactive),62.2%,174% (inactive),4.52% (inactive),97.8% (inactive),2% (inactive),8.04% (inactive),-4.66% (inactive),-1.44% (inactive),104% (inactive),0.19 (inactive),9% (inactive),-1.64% (inactive)
